Most compounds without a hit are left out; they make up all but 5.4% or so of the library.
Calb FLC: affects C. albicans growth with fluconazole. growth inhibition, % (no concentration beside the values). 0.57% of 300,000 active. C. albicans CaCi-2 (fluconazole-resistant clinical isolate) + fluconazole, Alamar Blue growth, 48 h;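 active = growth inhibition above about 58% in most replicates, limit read from the data, passing the limit was not always enough; inconclusive = exactly half the replicates above a set limit; inactive = most replicates below a set limit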;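 note: all wells also contain fluconazole at 8 µg/ml as a sub-toxic cotreatment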
PP1 inh: counter-screen for PP5 inhibitors: inhibitors of human PP1-alpha. P62136. purified PP1alpha, OMFP fluorescence. inhibition, % at 6.7 µM. 0.9% of 320,000 active;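 active = inhibition above the mean inhibition of all tested compounds plus 3 SD, computed separately for each screening campaign, cut at about 15% in these data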
ALR H2O2 inh: inhibitors of human sulfhydryl oxidase ALR; P55789; purified ALR, DTT oxidation, H2O2 HRP-luminol luminescence; inhibition, % (concentration not given with the values); 3.8% of 290,000 active;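 active = mean replicate inhibition above about 79%, with every replicate also reaching it, limit read from the data; inconclusive = only one of the two criteria met; inactive = mean below limit and not every replicate reaching it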
Target sequence (P55789 whole entry, looked up): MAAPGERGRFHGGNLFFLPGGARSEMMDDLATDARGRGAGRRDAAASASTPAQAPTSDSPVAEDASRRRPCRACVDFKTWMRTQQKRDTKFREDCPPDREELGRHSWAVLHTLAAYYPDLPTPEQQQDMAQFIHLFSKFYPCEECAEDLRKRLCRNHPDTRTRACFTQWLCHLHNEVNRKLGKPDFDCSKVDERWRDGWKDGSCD
PP5 inh: PP5 (human) phosphatase inhibition | P53041 | purified PP5c, OMFP substrate fluorescence | inhibition, % at 6.7 µM | 0.18% of 320,000 active | AID 1987;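 active = inhibition above the campaign's mean inhibition across all tested compounds plus 3 SD, cut at about 9.5% in these data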
CSC inhib: blocks cancer stem cells; cancer stem cell-like cells viability, luminescence; inhibition, % at 7.5 µM; 1.1% of 300,000 active; AID 2717; in the data active = inhibition above about 75%; inconclusive = no clear call, values can overlap the other calls; tested in HMLE shEcad cells
Large screens that a line does not name were inactive.

CC1=NNC(=O)C1CC(=O)N/N=C/c1ccc(C)o1 (stereo not given)	none
O=C(O)c1ccc(N/N=C/c2ccncc2)cc1	none
Cc1ccccc1NS(=O)(=O)c1cc2c(cc1C)N(C)CCO2	ALR H2O2 inh 98.0
CN(C)CCCn1c(=S)[nH]c2sc3c(c2c1=O)CCCC3	ALR H2O2 inh 99, CSC inhib inconclusive
COc1ccc(-c2n[nH]c(=S)n2CC(C)C)cc1	ALR H2O2 inh 88.0
CCOc1cc(/C=C2\C(=O)N(c3nc(-c4ccc(Br)cc4)cs3)N=C2c2ccccc2)ccc1O	Calb FLC inconclusive, CSC inhib 99
Fc1ccc2c(c1)C(c1ccncc1)=NNC(c1ccc(Br)cc1)=N2	none
COc1cccc(-c2cc(C(=O)Nc3cnn(Cc4ccccc4C)c3)no2)c1	none (no result: CSC inhib)
COc1ccc(CCNC2CC(=O)N(CCc3ccccc3)C2=O)cc1 (stereo not given)	none (no result: ALR H2O2 inh)
Cc1cnc(NC(=O)CSC(=S)N2CCOCC2)s1	ALR H2O2 inh 97.1
Nn1c(SCC(=O)Nc2nc3ccccc3s2)nncc1=O	ALR H2O2 inh 98
O=C(c1cc2n(n1)C(C(F)(F)F)CC(c1ccco1)N2)N1CCN(c2ccccn2)CC1 (stereo not given)	Calb FLC inconclusive
N#Cc1ccc(NC(=O)Nc2cccc(C#N)c2)cc1	none (no result: PP1 inh, PP5 inh)
Cc1ccc(S(=O)(=O)NC2=NCN(C)CN2)cc1[N+](=O)[O-]	none
Cc1nc(N2CCN(c3ccccc3)CC2)[nH]c(=O)c1C	ALR H2O2 inh 97
CCc1nnc2n1N=C(c1ccc([N+](=O)[O-])cc1)CS2	ALR H2O2 inh 97
O=C(COc1ccc(Nc2ccccc2)cc1)Nc1ccncc1	ALR H2O2 inh 90
CN(C)S(=O)(=O)c1cccc(NC(=O)COC(=O)[C@H](Cc2ccccc2)NC(=O)c2ccco2)c1	none (no result: Calb FLC, PP1 inh, PP5 inh)
COCCn1cnnc1SCC(=O)Nc1cc(C)on1	none (no result: Calb FLC, PP1 inh, PP5 inh)
Cc1cc(N2CCN(C)CC2)nc2ccc(NC(=S)N3CCN(c4ccc(Cl)cc4)CC3)cc12	CSC inhib 109
CCc1ccc(/C=N/Nc2ncnc3nc[nH]c23)cc1	ALR H2O2 inh 81
COC(=O)/C=C(\C)NC(=O)c1ccccc1Cl	none
CN(Cc1ccccc1)CC(O)COc1ccc(CNCc2ccc(Cl)s2)cc1 (stereo not given)	none
Cc1ccc(C(=O)Nc2cccc(C(=O)O)c2)cc1S(=O)(=O)N1CCOCC1	none
CN1CCN(CC(=O)N2CCn3c4c(c5cc(C6CCCCC6)ccc53)CCCC42)CC1 (stereo not given)	Calb FLC 111
O=c1oc2c3c4c(cc2s1)CCCN4CCC3	ALR H2O2 inh 99.1
Cc1ccc(C=C2C(=O)c3ccccc3C2=O)o1	none
COc1cc(C2C(C(=O)c3ccco3)=C(O)C(=O)N2Cc2ccccc2)ccc1O (stereo not given)	none (no result: ALR H2O2 inh, CSC inhib)
Oc1ccccc1/C=N/Nc1ncc(Br)cn1	none
Nc1ccccc1O	none (no result: Calb FLC)
COc1ccc2c(c1)N(C)/C(=C/c1cccc[n+]1C)S2	ALR H2O2 inh 97.3
O=C1CC(c2ccccc2)Cc2nc(N3CCc4ccccc43)ncc21 (stereo not given)	none
O=C1NC(=O)/C(=C/c2ccccc2Oc2ccc(Cl)cc2)S1	Calb FLC 78.9
O=C(CCN1C(=O)/C(=C/c2ccccc2F)SC1=S)NCCCN1CCOCC1	none
C=CCn1c(SCC(=O)Nc2ccccc2OC)nnc1-c1ccco1	none (no result: PP1 inh, ALR H2O2 inh, PP5 inh, CSC inhib)
CCN1CCC(N2CCN(c3ccc(F)cc3)CC2)CC1	ALR H2O2 inh 97
COc1cc2c(cc1O)CC[n+]1cc3c(OC)c(OC)ccc3cc1-2	Calb FLC 99 (no result: ALR H2O2 inh)
COc1ccc(-c2cc(=O)c3c(O)c(OC)c(O)cc3o2)cc1	none
CC(C)CC(=O)NC(=S)NNC(=O)c1ccc(NC(=O)C2CCCCC2)cc1	Calb FLC 75
CCCc1c(-c2ccc(O)cc2)nn(-c2ccc(O)cc2)c1-c1ccc(O)cc1	CSC inhib 84 (no result: Calb FLC, ALR H2O2 inh)
COC(=O)c1c(NC(=O)c2ccc(C)c(S(=O)(=O)Nc3ccccc3C)c2)sc2c1CCCC2	CSC inhib 75
COc1cc([C@@H]2c3cc4c(cc3[C@@H](O[C@@H]3O[C@@H]5CO[C@@H](C)O[C@H]5[C@H](O)[C@H]3O)[C@H]3COC(=O)[C@H]23)OCO4)cc(OC)c1O	none (no result: Calb FLC)
O=C(O)COc1ccc(Oc2ccccc2)cc1	none
